Screens: PubChem, several laboratories
Compounds with a hit are over-represented: about 3.5% of the library has one in this group of screens.
GDH-TPI inh: GDH-TPI coupling enzyme inhibitors, primary screen, artefact control for M. tuberculosis FBA inhibitor project, biochemical, absorbance, full deck; GDH-TPI coupled enzyme counterscreen, NADH absorbance; inhibition, % at 4.8 µM; 1.2% of 360,000 active; AID 588335, 2011; in the data active = inhibition above about 30%;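 also: 0% = DMSO wells and 100% = wells lacking the enzyme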
UGM FP inh: M. tuberculosis UGM enzyme inhibitors, primary screen, biochemical, fluorescence polarization, single point. UDP-galactopyranose mutase (Mycobacterium tuberculosis (strain ATCC 25618 / H37Rv)), …. purified UGM, fluorescence polarization probe displacement. inhibition, % at 10 µM. 0.06% of 320,000 active. AID 504406, 2011; in the data active = inhibition above about 10%, passing the limit was not always enough
Rv3671c inh: Rv3671c serine protease inhibitors, primary screen, biochemical, fluorescence polarization, M. tuberculosis H37Rv; P9WHR9; inhibition, % at 5.96 µM; 0.048% of 320,000 active; in the data active = inhibition above about 38%;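 also: extracellular domain of Rv3671c used as enzyme; 0% = enzyme with DMSO and 100% = no enzyme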
FBA Mtb inh: Mtb FBA enzyme inhibitors, primary screen, biochemical, fluorescence, strain H37Rv; Fructose-bisphosphate aldolase (Mycobacterium tuberculosis (strain ATCC 25618 / H37Rv)), …; purified M. tuberculosis FBA, fluorescence read-out; inhibition, % at 1 µM; 2.3% of 360,000 active; in the data active = inhibition above about 27%;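 also: 0% = vehicle and 100% = reference inhibitor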
Target sequence (P9WQA3 whole entry, looked up): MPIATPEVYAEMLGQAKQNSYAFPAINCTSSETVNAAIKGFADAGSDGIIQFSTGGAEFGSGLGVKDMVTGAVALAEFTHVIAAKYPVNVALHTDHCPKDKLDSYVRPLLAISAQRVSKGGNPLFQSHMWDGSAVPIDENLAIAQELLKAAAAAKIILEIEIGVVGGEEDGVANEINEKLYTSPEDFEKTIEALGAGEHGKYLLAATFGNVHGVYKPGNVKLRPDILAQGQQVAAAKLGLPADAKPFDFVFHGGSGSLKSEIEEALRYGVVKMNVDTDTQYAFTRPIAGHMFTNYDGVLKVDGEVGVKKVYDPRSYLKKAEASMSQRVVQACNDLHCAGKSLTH
Mtb hypoxia inh: PubChem AID 1159583; fluorescence inhibition, % (no concentration beside the values); M. tuberculosis hypoxia-regulated fluorescent reporter, fluorescence; 0.1% of 300,000 active; in the data active = fluorescence inhibition mostly above about 23%, no sharp cut-off; inactive = mostly below about 17%
FadD28 FP inh: inhibitors of FadD28 bisubstrate probe binding, primary screen, biochemical, fluorescence polarization, single point; Mycobacterium tuberculosis FadD28 fatty-acid-AMP ligase; 0.22% of 360,000 active; inhibition, % at 12.5 µM; in the data active = inhibition above about 8.5%, passing the limit was not always enough
The depositor's hits bear a star; / = no result given; + = active, no number.

SMILES	GDH-TPI inh	UGM FP inh	Rv3671c inh	FBA Mtb inh	Mtb hypoxia inh	FadD28 FP inh
Cc1nc(-c2cccc(S(=O)(=O)N3CCCCC3)c2)cs1	-10	2	0	4	-12	-4
Cc1ccnc(N2C(=O)c3cccc4c([N+](=O)[O-])ccc(c34)C2=O)c1	33*	-1	-1	5	3	-4
COCCNC(=O)c1cnn2c(C(F)F)cc(-c3ccc(C)cc3)nc12	8	0	-2	6	-3	-3
CC(=NNC(=S)Nc1cccc(C)c1)c1cccc([N+](=O)[O-])c1	/	/	/	/	-1	/
CCN(CC)C(=O)C1CCCN(c2ccc([N+](=O)[O-])cc2C=NNC(=O)c2ccc([N+](=O)[O-])cc2)C1 (configuration not stated)	/	/	/	/	-78	/
O=C(NN=CC(c1ccccc1)c1ccccc1)c1ccccc1F	/	/	/	/	13	/
CCN(CC)c1ccc(/C=N/N2CCOCC2)cc1	43*	-1	-2	0	/	-2
COc1cc(/C=C2\SC(=O)NC2=O)ccc1Oc1ccc([N+](=O)[O-])cn1	36*	-1	1	-1	14	-6
N#CC(=Cc1ccc(O)c(O)c1)C(=O)NCCc1ccccc1	/	/	/	/	4	/
O=C(OCC(=O)N(CCc1ccccc1)Cc1ccccc1)c1ccccc1O	7	3	-4	8	-11	-2
N#Cc1c(N)n(CCNC(=O)c2cccs2)c2nc3ccccc3nc12	9	2	-6	+	14	0
COc1cccc(/C=C(\C#N)c2nc3ccccc3[nH]2)c1OCC(=O)O	35*	4	-7	5	4	-1
O=C(O)C1=CC(c2ccc(C(F)(F)F)cc2)CC(OCCCCO)O1 (configuration not stated)	/	/	/	/	3	/
COc1ccc(/C=C/C(=O)Nc2ccncc2)cc1OC	15	4	6	22	-6	-2
Cc1nc2sc(C#N)c(N)c2c2c1CCCC2	-1	1	-13	36*	2	-3
CCCCC=CC(NC(=O)CCc1ccccc1)c1ccccc1 (configuration not stated)	/	/	/	/	12	/
CC(C)=CCn1c2ccc(NC(=O)NCc3ccc(F)cc3)cc2c(=O)n1C	5	/	/	138*	/	-1
CCOc1ccc(/C=C/C(O)=C2/C(=O)N(C)C3(C)CC2c2ccccc2O3)cc1OC (configuration not stated)	39*	1	12	3	4	-1
COc1ccc(C=NN2CCOCC2)cc1Cn1cc([N+](=O)[O-])cn1	/	/	/	/	22	/
c1ccc2c(c1)nc(N1CCCCCC1)c1nncn12	16	/	/	-4	/	-4
COC(=O)C1=C(C)N(CC2CC2)C(=O)NC1c1ccc(Br)cc1 (configuration not stated)	/	/	/	/	5	/
CCOc1ccc(NC(=O)CN2CCN(CC(=O)Nc3cccc(F)c3)CC2)cc1	-7	-1	-1	153*	/	0
CCOc1ccc2nc(N(CCCN(C)C)C(=O)c3ccc4c(c3)CCCC4)sc2c1	10	-1	-6	0	21	-3
O=C(NN=Cc1ccccc1OCc1ccccc1)c1ccco1	/	/	/	/	8	/
Cc1cc(NC(=O)CSc2nnc(-c3ccccc3)n2Cc2ccco2)no1	6	0	-11	-6	-5	-2
SMILES	GDH-TPI inh	UGM FP inh	Rv3671c inh	FBA Mtb inh	Mtb hypoxia inh	FadD28 FP inh
Cc1cccc(N=Cc2c(O)n(C)c(=O)n(C)c2=O)c1	36*	-2	1	-2	12	-1
CN1/C(=C/C(=O)c2cccs2)Sc2ccccc21	-10	-4	4	1	/	-3
CCOCCC(=O)Nc1ccc2c(c1)c(=O)n(C)n2Cc1cccc(C(F)(F)F)c1	10	/	/	177*	/	-2
COc1ccc(-c2cc(=O)c3c(OC)c(OC)c(OC)cc3o2)cc1	32*	0	3	-1	/	-3
NC(=O)COc1ccc(C=NNC(=O)c2ccc(-c3ccccc3)cc2)cc1	/	/	/	/	2	/
O=C(Nc1ccc2c(c1)OCCO2)N1CCN(Cc2ccccc2)CC1	32*	0	5	1	10	0
CCOC(=O)CCc1c(C)c2ccc(OCC(=O)N3CCOCC3)c(C)c2oc1=O	24	1	1	146*	1	-1
O=C1C(Nc2ccc(O)cc2)=CC(=NS(=O)(=O)c2cccs2)c2ccccc21	/	/	/	/	2	/
C=CCNc1oc(-c2ccc(OC)cc2)nc1C#N	8	3	-2	127*	5	-2
COc1ccc(C=Nn2c(=O)[nH]c3c([nH]c4ccc(C)cc43)c2=O)cc1CN1CCOCC1	/	/	/	/	10	/
CCOC(=O)C1C2COc3ccc(Br)cc3C2N2C(=O)c3cc(F)c(F)cc3NC(=O)[C@@]12C (some centres not stated)	/	/	/	/	-4	/
COCCCn1c(C(=O)N2CC(C)OC(C)C2)cc2c(=O)n3ccccc3nc21 (configuration not stated)	18	0	0	+	3	-2
O=[N+]([O-])c1ccc(S(=O)(=O)NN=Cc2ccsc2)cc1	/	/	/	/	1	/
CCc1cc2c(CN3CCN(C)CC3)cc(=O)oc2cc1O	11	-1	5	+	11	-1
Cc1cc2nc3c(=O)n(CCc4ccccc4)c(=O)[nH]c3nc2cc1N	21	17*	-9	-2	-20	-2
CCOP(=O)(OCC)c1nc(-c2ccccc2)oc1N1CCCCC1	1	1	-12	+	-7	-2
Cc1cccn2c(=O)c3cc(C(=O)NC4CCCC4)c(=N)n(C4CCCC4)c3nc12	2	3	-4	+	/	-5
O=S(=O)(c1ccccc1)c1nc(-c2ccco2)oc1NCCCN1CCOCC1	4	-1	5	1	/	-2
C/C(=N\Nc1nccnc1Cl)c1ccc(O)c(C)c1	44*	0	9	2	/	1
CCOC(=O)c1sc(NC(=O)c2ccc(C)s2)cc1C	43*	1	-10	6	18	-7
COc1ccc(/C=C(\NC(=O)c2ccccc2)C(=O)N/N=C/c2cccnc2)cc1	39*	3	0	-2	/	-4
COc1cc(OC)c(OC)cc1/C=N/NC(=O)c1cc(-c2cccn2C)n[nH]1	38*	-1	8	4	/	-3
CC(=O)Nc1ccc(-c2ccccc2)s1	5	1	1	2	/	2
Nc1nn2cc(-c3ccccc3)nc2c2ccccc12	4	0	0	+	10	0
C=CCSc1nnc(-c2ccccc2N=Cc2c(C)[nH]n(-c3ccccc3)c2=O)c(=O)[nH]1	43*	1	1	0	/	-2
COc1ccc(OCC(=O)NN=Cc2ccc(N(C)C)cc2)cc1	/	/	/	/	-2	/
CNC(=S)N/N=C/c1c(C(=O)OC)cnn1-c1ccc(F)cc1F	46*	2	-2	-2	/	-3
COc1ccc(-c2ccnc3nc(N4CCOCC4)nn23)cc1	34*	-2	1	84*	8	-2
